Vaccinia mCherry: vaccinia inhibition (mCherry reporter); AID 720579; actives 0.63% (n = 310,000); Potency, µM (series often up to 36.5 µM), inactives show top-dose activity change, negative = inhibition, most hits filed as inhibitors; Vaccinia virus mCherry reporter infection, fluorescence; calls by dose curve; tested in A549 cells; note: potency is the fitted concentration of half-maximal effect; nearly all actives have a fitted effect of over 35% in size
FMDV antiviral: foot and mouth disease virus antiviral activity | FMDV antiviral cell-based qHTS | Potency, µM (series often up to 57.9 µM), without a hit: at the top dose activity change, negative = inhibition, hits mostly inhibitors | actives 1.2% (n = 410,000) | AID 1159524; calls by dose curve; tested in HEK293T cells; note: read-out not given here; potency is the fitted concentration of half-maximal effect; nearly all actives have a fitted effect of over 45% in size
HCV inhibitor: blocks hepatitis C virus; Potency, µM (top dose mostly 41.8 µM), without a hit: top-dose activity change, negative = inhibition, actives largely listed as inhibitors; Huh7.5.1 HCVcc-Cre infection, luciferase reporter, 44 h; actives 3.4% (n = 340,000); active = well fitted inhibition curve with a large enough effect; inconclusive = small, poorly fitted or top-dose-only effect, or another doubt; inactive = no such curve, though single readings can be large or run the other way; note: potency is the fitted concentration of half-maximal effect
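After 44 h co-culture of compound, cells and HCVcc-Cre (~0.5 moi), substrate is added for 15 min at room temperature and luciferase measured over 15 sec. Cells were seeded at 1,000/well and pre-cultured 4 h.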
HCMV antiviral: blocks human cytomegalovirus replication; HFF cells, HCMV-luciferase reporter, 72 h; stronger effect = lower value; activity change, negative = inhibition, % at 57.5 µM; actives 4.5% (n = 410,000); AID 1259415; in the data active = activity change below about -60%; inconclusive = no clear call, values can overlap the other calls; inactive = above about -39%
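Two compound doses tested in HFFs infected with HCMV-luciferase, MOI 1 PFU/cell, 72 h at 37C. Lysate luminescence read with OneGlo; data normalized against buffer-only and 10uM Salinomycin inhibitor controls.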
VACV Venus inh: vaccinia inhibition (Venus reporter). Vaccinia virus Venus reporter expression, fluorescence. Potency, µM (series often up to 36.5 µM), for inactives: top-dose activity change, negative = inhibition, usual class: inhibitors. actives 0.46% (n = 330,000). AID 720580; calls by dose curve; tested in A549 cells; note: potency is the fitted concentration of half-maximal effect; nearly all actives have a fitted effect of over 30% in size
* hit, by the source's call; i = inactive; ? = inconclusive; / = no result shown; [ ] = remark or other dose. Only some compounds are listed: those with a hit (about 7.3% of all), similar ones and a draw of the others. % is set by controls: 0 for no effect and ±100 for the full control effect.

SMILES | Vaccinia mCherry | FMDV antiviral | HCV inhibitor | HCMV antiviral | VACV Venus inh
c1ccc(-c2cc3c(N4CCOCC4)ncnc3s2)cc1 | -18.0% | ? | 10µM* | -17.7 | -26.9%
CNc1cc(C(F)(F)F)nc(-c2ccccn2)n1 | / | -2.8% | 0.5% | 17.6 | /
O=C(Nc1nc(-c2ccc(Cl)s2)cs1)c1cccs1 | ? | 36.8% | 11.2µM* | -0.7 | ?
COc1ccc(-n2c(N)c(C(=O)NCc3ccco3)c3nc4ccccc4nc32)cc1OC | ? | -9.5% | ? | -81.0* | -9.3%
COc1ccc(-n2nc3c(N4CCC(C(=O)NCc5ccccc5C)CC4)nnc(C)c3c2C)cc1 | -12.3% | -11.4% | 11.2µM* | ? | ?
Cc1ccc(CSc2nc3cccnc3n2Cc2nc(-c3ccccc3F)oc2C)cc1 | -27.5% | 3.2% | / | 4.3 | -24.3%
Cn1nc(C(F)(F)F)c(C#N)c1N1CCN(c2ccccc2F)CC1 | / | -13.9% | 6.7% | -31.5 | -15.6%
COc1c(C)cc(C(=O)C2CCCN(Cc3ccccn3)C2)cc1C (stereo unspecified) | -10.0% | -22.1% | -1.7% | -65.2* | -6.3%
CCOc1cc(/C=N/NC(=O)c2ccc(CN3CCOCC3)cc2)ccc1OCc1ccccc1 | i | 22.4µM* | ? | -72.7* | -12.2%
O=C(Cc1csc(NC(=O)c2ccccc2)n1)NO | -13.1% | 3.9% | -14.6% | -9.6 | -6.4%
O=S(=O)(O)CCCS(=O)(=O)O | / | / | / | -5.3 | /
CCOC(=O)CC(NC(=O)c1cc2cc(OC)ccc2oc1=O)c1ccc(OC)cc1 (stereo unspecified) | -4.5% | 5.0% | / | 5.2 | -8.1%
COc1cccc(CN2CCN3C(C(=O)Nc4ccccc4)=COC3=NC2=O)c1 | / | / | / | -61.7* | /
O=C(OCC(=O)c1ccc(Cl)cc1Cl)c1ccc2c(c1)C(=O)N(c1cccc3ncccc13)C2=O | / | -11.3% | -0.5% | 39.2 | /
Cc1[nH]nc2nc(SCC(=O)NC3CCCCC3)n(-c3ccc(Br)cc3)c(=N)c12 | / | ? | ? | -88.7* | /
O=c1c2ccccc2nc(-c2ccc(Cl)cc2)n1CCCCOc1ccc(F)cc1 | -2.9% | -9.6% | / | 14.9 | -8.6%
COc1ccccc1/C=N/NC(=O)c1ccc(NC(=O)c2ccccc2Br)cc1 | -21.7% | -27.0% | ? | -65.9* | -4.5%
Nc1ccc2nc(-c3cc(Cl)c(N)c(Cl)c3)[nH]c2c1 | / | 35.2% | 11.2µM* | 152.0 | /
CCn1cc(CNC(=O)c2ccc(OC3CCN(Cc4ccccn4)CC3)cc2)cn1 | ? | ? | 10µM* | -71.4* | -13.3%
O=C(/C=C/c1ccccc1)Nn1c(-c2cccs2)nc2ccccc2c1=O | / | -9.0% | -14.9% | -60.9* | /
O=S(=O)(NCC(c1ccco1)S(=O)(=O)c1cccs1)c1ccc(F)c(C(F)(F)F)c1 (stereo unspecified) | -20.9% | 28.7% | / | -30.3 | -21.6%
CCS(=O)(=O)c1oc(-c2ccc(F)cc2)nc1S(=O)(=O)c1ccc(Br)cc1 | -22.1% | 14.1µM* | / | -98.7* | ?
CN(C)C(CNC(=S)Nc1ccc(F)cc1)c1cccnc1 (stereo unspecified) | i | -12.3% | 9.6% | -12.8 | -6.5%
CC1(C)C[C@H]2C=C(C=O)[C@]3(C=O)C[C@]3(C)[C@H]2C1 | ? | 25.1µM* | 3.16µM* | 9.4 | ?
O=C(Nc1ccc(Cl)c(C(F)(F)F)c1)NC1CC2CCCC(C1)N2Cc1ccccc1 (stereo unspecified) | ? | ? | 25.1µM* | ? | ?
SMILES | Vaccinia mCherry | FMDV antiviral | HCV inhibitor | HCMV antiviral | VACV Venus inh
O=C(Nc1ccc(F)cc1)c1cc(S(=O)(=O)N2CCOCC2)cs1 | / | -24.0% | -27.5% | 6.5 | /
COC(=O)/C=C/c1ccc(C(=O)NCC(=O)N[C@@H](CCC(=O)OC)C(=O)N[C@@H](CC(C)C)C(N)=O)cc1 | i | 2.2% | / | / | -14.6%
Cc1ccc(C)c(Nc2ncnc3c2cnn3-c2ccc(F)cc2)c1 | -11.8% | 19.0% | / | 70.1 | 0.6%
COc1ccc([C@H]2NC(=O)C[C@@H]2C(=O)N2CCOCC2)cc1 | / | / | / | -11.3 | /
CCN1CCN(c2cc(N3CCc4ccccc4C3)c(F)cc2[N+](=O)[O-])CC1 | -15.3% | -26.5% | 4.47µM* | -25.4 | ?
CN1Cc2ccccc2-n2nncc2C1 | i | 0.2% | 29.7%[8.37 µM] | -8.7 | -2.6%
CCCC(=O)OCc1cnc(C)c2oc(=O)c(C(=O)Nc3ccc(F)cc3C)cc12 | 2.1% | -8.6% | / | 7.5 | -12.5%
CC1CCc2nc(N)c(C#N)c(-c3ccncc3)c2C1 (stereo unspecified) | -12.0% | -13.9% | 9.7% | -23.3 | -4.5%
CC(=O)c1ccc(N/N=C(/C(N)=O)C2=NC(C)(C)Cc3ccccc32)cc1 | ? | 0.0% | ? | ? | ?
CCN1CCN(Cc2cc(Br)ccc2O)CC1 | / | 8.5% | 35.5µM* | -12.8 | /
Cc1ccc(S(=O)(=O)c2nnn3c2nc(N2CCOCC2)c2ccccc23)cc1C | -13.2% | 23.0% | 10µM* | 9.0 | -13.1%
O=C(CN1CCN(Cc2ccccc2)CC1)N/N=C/c1ccc(Br)s1 | -19.3% | -13.7% | -16.4% | -107.4* | -13.4%
Cc1c(C(=O)NCC2Cc3cccc(-c4cncnc4)c3O2)c(-c2ccccc2)nn1-c1ccccc1 (stereo unspecified) | -14.2% | -5.6% | / | / | 10.3%
CC(C)NC(=O)c1cc2c(Cl)nc3ccccc3c2s1 | -7.0% | -27.0% | / | -2.5 | -7.1%
CCOc1cc(C(=O)NCCc2csc(-c3ccc(C)cc3)n2)cc(OCC)c1OCC | 2.4% | -12.4% | / | 1.5 | -11.0%
CCOc1ccccc1CN1CCC(Oc2ccc(C(=O)NCc3ccccn3)cc2)CC1 | / | -21.4% | -26.5% | 6.5 | /
COc1ccc(-n2c(SCC(=O)NCc3ccccc3)nc3n[nH]c(C)c3c2=N)cc1 | -14.2% | -28.1% | / | 2.5 | -13.7%
Cc1ccc(C)c(NC(=O)c2cnc3sc(N4CCOCC4)nn3c2=O)c1 | -1.0% | -15.9% | / | 133.8 | -8.1%
CN1CCN(CC(O)Cn2c3ccccc3c3ccccc32)CC1 (stereo unspecified) | / | -8.5% | ? | -30.3 | /
Cc1ccc(-n2c(-c3ccccc3)c[n+]3c2CCc2ccccc2-3)c(C)c1 | ? | 2.82µM* | ? | -96.9* | ?
CCOc1ccccc1C(=O)N(Cc1cc(OC)c(OC)c(OC)c1)c1ccccn1 | -5.9% | -16.1% | / | -10.4 | 8.2%
COc1ccccc1-n1cc(CN2CCOc3ccc(CN4C[C@@H](C)O[C@@H](C)C4)cc3C2)cn1 | -11.7% | -21.7% | / | / | 1.2%
Cc1onc(-c2ccccc2)c1C(=O)N/N=C/c1cc(Br)c(Br)o1 | i | 25.1µM* | -15.9% | -28.0 | 0.0%
CCc1ccccc1NC(=O)CSc1nc2n[nH]c(C)c2c(=N)n1-c1cccc(C)c1 | -17.2% | -27.2% | / | 5.8 | -18.3%
CCOC(=O)[C@]12Cc3cc(OC)ccc3[C@H]1N(CC(=O)OC)C(=O)c1cc(OC)ccc12 | 13.3% | 14.1µM* | / | -106.9* | 0.1%
